# Experimental data as given in PubChem BioAssay (NCI).
# About 83,000 compounds went through this panel and 20% of them were active in at least one assay; those are over-represented in the sample as a whole.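 Single-concentration screen, 48 h exposure, 96-well plates. Endpoint: percent growth. Below 10 = active.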 Unmarked numbers belong to inactive results. Active and inactive are the calls of the source.
# Experiments:
# Experiment in all cases: NCI-60 one-dose screen, 48 h (100 = growth as untreated, 0 = no growth, -100 = all killed)
# Conditions in all cases: 10 µM unless noted
# [1] = tested on: DU-145 prostate
# [2] = tested on: MALME-3M melanoma
# [3] = tested on: MDA-MB-231 breast
# [4] = tested on: RXF 393 renal
# [5] = tested on: SF-268 CNS
# [6] = tested on: SF-295 CNS
# [7] = tested on: SF-539 CNS
# [8] = tested on: UACC-257 melanoma
# [9] = tested on: M14 melanoma
# [10] = tested on: HCT-15 colon
# [11] = tested on: HT29 colon
# [12] = tested on: SNB-75 CNS
# [13] = tested on: SNB-19 CNS
# [14] = tested on: U251 CNS
# [15] = tested on: PC-3 prostate
# [16] = tested on: SK-MEL-5 melanoma
# [17] = tested on: UACC-62 melanoma
# [18] = tested on: LOX IMVI melanoma
# [19] = tested on: SK-MEL-28 melanoma
Compound,growth [1],growth [2],growth [3],growth [4],growth [5],growth [6],growth [7],growth [8],growth [9],growth [10],growth [11],growth [12],growth [13],growth [14],growth [15],growth [16],growth [17],growth [18],growth [19]
Nc1c(S(=O)(=O)O)cc2c3c(cccc13)C(=O)OC2=O,140%,112%,103%,131%,109%,117%,100%,78.8%,102%,95.9%,106%,79.2%,99.7%,97.8%,106%,102%,97.8%,94.3%,115%
CCOC(=O)CC1CSC(N/N=C/c2ccc(-n3cccn3)cc2)=N1 (configuration not stated),108%,113%,101%,105%,103%,107%,107%,96.2%,107%,104%,99.3%,101%,98.9%,96.9%,99.6%,98.1%,92.5%,97.4%,111%
C#Cc1cccc(NC(=O)Nc2cccc(NC(=O)CCl)c2)c1,44.4% [8.25 µM],-50.2% [8.25 µM] (active),-61% [8.25 µM] (active),-48.7% [8.25 µM] (active),-2.2% [8.25 µM] (active),45% [8.25 µM],-95.2% [8.25 µM] (active),48.7% [8.25 µM],6.26% [8.25 µM] (active),-56.5% [8.25 µM] (active),18% [8.25 µM],30% [8.25 µM],-11% [8.25 µM] (active),-88% [8.25 µM] (active),-26.3% [8.25 µM] (active),-96% [8.25 µM] (active),-61.6% [8.25 µM] (active),-93.8% [8.25 µM] (active),48.5% [8.25 µM]
COc1ccc(-c2nc([C@@H](C)Sc3nc(N)cc(N)n3)c(C)s2)cc1OCCN1CCOCC1,111%,102%,66.6%,96%,102%,97.6%,111%,100%,114%,103%,97.4%,91.9%,91.3%,91.8%,79.8%,82.2%,84.3%,95.8%,113%
COc1cc(/C=C2\COc3ccc(-c4ccccc4)cc3C2=O)cc(OC)c1,85.8%,101%,95.5%,66.1%,82.3%,68.9%,100%,70.9%,91.9%,61.3%,60.7%,51.8%,98.9%,75.8%,57.9%,86.3%,75.9%,71.9%,97.7%
CC(=O)[C@@H]1CC[C@]2(CO)CC[C@]3(C)[C@H](CC[C@@H]4[C@@]5(C)CCCNC(C)(C)[C@@H]5CC[C@]43C)[C@@H]12,101%,92.9%,107%,104%,91.2%,105%,105%,123%,93.6%,81.5%,68.1%,86%,99.1%,108%,86%,92.7%,94.7%,95.6%,113%
CC(C)=CCC[C@](C)(O)[C@H]1CC[C@]2(C)[C@@H]1CC[C@@H]1[C@@]3(C)C/C(=C/c4ccccc4)C(=O)C(C)(C)[C@@H]3CC[C@]12C,85.3%,78.6%,85.5%,95.3%,94.7%,109%,90.4%,104%,96.5%,93.6%,99.9%,67.2%,88%,85.8%,79.6%,98.7%,88.2%,93.4%,104%
O=Cc1ccc(-c2cn3ccnc3c(-c3ccc4ncn(Cc5ccccc5)c4c3)n2)cc1,75.7%,113%,40.8%,75%,72.9%,76.9%,68.5%,122%,77%,50.9%,82.5%,78.6%,85.6%,68%,81%,43.5%,62.9%,53.1%,92.5%
